# Source: PubChem BioAssay (NCATS)
# Where “and” joins values, the source holds several entries; their conditions need not be identical. Identical values can stand only once. Inconclusive results are not listed. A number with no mark means an inactive call. Calls of active or inactive are those of the source. Calls come from the whole dose curve; as a rule, active = well fitted cell-killing curve with a large enough effect; inconclusive = small, poorly fitted or top-dose-only effect; inactive = flat fitted curve, though single readings scatter.
# Test: Cell Viability - H-4-II-E (AID 543); note: nearly all actives have a fitted effect of over 35% in size
# Conditions: H-4-II-E rat hepatoma viability; series mostly up to 92.2 µM; activity change, negative = cytotoxic: at the top concentration
# Excerpt: NIH Chemical Genomics Center [NCGC]
# NIH Molecular Libraries Screening Centers Network [MLSCN]
# National Institutes of Environmental Health Sciences [NIEHS]
# National Toxicology Program [NTP]
# We have developed a 1536-well cell-based assay for quantitative high throughput screening (qHTS) against a number of cell lines to determine in vitro cytotoxicity of small molecules. This particular assay uses the H-4-II-E cell line which is derived from rat hepatoma.
# NCGC Assay Protocol Summary:
# The CellTiter-Glo luminescent cell viability assay (Promega) is a homogeneous method to measure the number of viable cells in culture. The end point readout of this assay is based on quantitation of intracellular ATP, an indicator of metabolic activity, using the luciferase reaction. Luciferase catalyzes the oxidation of beetle Luciferin to oxyluciferin and light in the presence of ATP. The luminescent signal is proportional to amount of ATP present.
# Using the CellTiter-Glo luminescent cell viability assay, the amount of cellular ATP was measured in the H-4-II-E cell line with complete culture medium following compound treatment for 40 hours. The assay was performed in opaque white Kalypsys 1536-well plates. In the screen, tamoxifen and doxorubicin were used as positive controls. Library compounds were measured for their ability to cause acute toxicity in the cell line, as reflected by a decrease in intracellular ATP levels, in a concentration-dependent manner. […] AC50 values were determined from concentration-response data modeled with the standard Hill equation.
# qHTS protocol fo CellTiter Glo H-4-II-E cellular assay
# [Step] [Parameter] [Value] [Description]
# 1. Reagent; 5 uL; 1500 H-4-II-E cells/well
# 2. Time; 5 hr; 37 °C incubation
# 4. Controls; 23 nL; Tamoxifen 0.34 uM to 100 uM & Doxorubicin 0.02 nM to 100 uM
# 5. Time; 40 hr; 37 °C incubation
# 6. Reagent; 5 uL; CellTiter Glo reagent
# 7. Time; 20 min; Room Temperature
# 8. Detection; Luminescence; Viewlux plate reader
# Keywords: cell viability, cytotoxicity, H-4-II-E cell line, luminescence, NTPHTS, NTPHTS_NCGC, NIEHS, EPA, DSSTox, MLSMR, MLSCN, NIH Roadmap, qHTS, NCGC
# % is set by controls: 0 for no effect and ±100 for the full control effect; potency is the fitted concentration of half-maximal effect.
Structure (SMILES),"activity change, negative = cytotoxic",Potency
Nc1ccccc1C(=O)OCCc1ccccc1,-8.31%,–
C(=NC1CCCCC1)=NC1CCCCC1,–,1.26 µM (active)
CCCCCCCCn1sccc1=O,–,12.6 µM (active)
c1ccc2cc3c(cc2c1)-c1cccc2cccc-3c12,-7.5%,–
N#CC(Cl)Cl,-4.77%,–
O=C(O)C1C(C(=O)O)C2(Cl)C(Cl)=C(Cl)C1(Cl)C2(Cl)Cl (stereo unspecified),3.38%,–
CC(C)CC(C)Nc1ccc(Nc2ccccc2)cc1 (stereo unspecified),–,50.1 µM (active)
COP(=O)(OC)O/C(=C\Cl)c1cc(Cl)c(Cl)cc1Cl,-18.6%,–
[CH3][Hg][Cl],–,5.01 µM (active)
CN(C)c1ccc(N=O)cc1,–,6.31 µM (active)
O=[N+]([O-])C(Br)Br,–,31.6 µM (active)
Oc1c(Br)c(Br)c(Br)c(Br)c1Br,–,50.1 µM (active)
C#CCO,7.2%,–
N#CSCSC#N,–,10 µM (active)
OC(c1ccc(Cl)cc1)(c1ccc(Cl)cc1)C(Cl)(Cl)Cl,-26.5%,–
FC(F)(F)c1ccc(Cl)cc1,-3.94%,–
CC(=O)[O-].CC(=O)[O-].O.O.[Cd+2],–,2.51 µM (active)
C[C@@H]1CC[C@@]2(OC1)O[C@H]1[C@@H](O)[C@H]3[C@@H]4CC[C@H]5C[C@@H](O[C@@H]6O[C@H](CO)[C@H](O[C@@H]7O[C@H](CO)[C@@H](O)[C@H](O[C@@H]8OC[C@@H](O)[C@H](O)[C@H]8O)[C@H]7O[C@@H]7O[C@H](CO)[C@@H](O)[C@H](O[C@@H]8O[C@H](CO)[C@@H](O)[C@H](O)[C@H]8O)[C@H]7O)[C@H](O)[C@H]6O)[C@H](O)C[C@]5(C)[C@H]4CC[C@]3(C)[C@H]1[C@@H]2C,–,20 µM (active)
O=C1C2(Cl)C3(Cl)C4(Cl)C(Cl)(Cl)C5(Cl)C3(Cl)C1(Cl)C5(Cl)C24Cl (stereo unspecified),–,31.6 µM (active) and 50.1 µM (active)
O=C(CCl)c1ccccc1,–,15.8 µM (active)
[Cd+2].[Cl-].[Cl-],–,1.26 µM (active)
